Experimental data published in PubChem BioAssay (NCATS).
Records with an inconclusive call do not appear. Unmarked numbers belong to inactive results. Calls come from the whole dose curve; as a rule, active = well fitted curve in the direction sought with a large enough effect; inconclusive = small, poorly fitted or top-dose-only effect, or another doubt; inactive = no such curve, though single readings can be large or run the other way.

assay: Dual reporter qHTS for antagonist of Pregnane X Receptor (hPXR) against the NCATS DSHEA and TCM libraries: Fluorescence Readout (AID 1920061); details: PXR dual reporter cells, antagonist mode; series mostly up to 40 µM; activity change, negative = inhibition: at the top concentration; note: 0% is about no effect
Summary of the method: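 Rifampicin-stimulated (2 uM final) hPXR-luciferase HepG2 cells were treated for 24 h with DSNP/TCM substances. Viability came from CellTiter-Fluor fluorescence, reporter activity from ONE-Glo luminescence.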

Row | SMILES | activity change, negative = inhibition
1 | CC(C)=CCCC(C)=CCCC(C)=CCCC=C(C)CCC=C(C)CCC=C(C)C | 8.92%
2 | CCCCCCCCCCCCCCCCCCCCCCCCCCCCCCO | 2.96% [at 5 µM]
3 | CC(C)c1ccc(C=O)cc1 | 6.08% [at 68.2 µM]
4 | O=Cc1ccccc1O | 6.75% [at 68.2 µM]
5 | CC/C=C\C/C=C\C/C=C\C/C=C\CCCCC(=O)O | -0.29% [at 5 µM]
6 | C=C1C[C@@]23CC[C@H]4[C@@](C)(CCC[C@@]4(C)C(=O)O[C@@H]4O[C@H](CO)[C@@H](O)[C@H](O)[C@H]4O)[C@@H]2CC[C@]1(O[C@@H]1O[C@H](CO)[C@@H](O)[C@H](O[C@@H]2O[C@H](CO)[C@@H](O)[C@H](O)[C@H]2O)[C@H]1O[C@@H]1O[C@@H](C)[C@H](O)[C@@H](O)[C@H]1O)C3 | -7.26%
7 | C=C1C[C@]23CC[C@H]4[C@@](C)(CCC[C@@]4(C)C(=O)O)[C@@H]2CC[C@@]1(O[C@@H]1O[C@H](CO)[C@@H](O)[C@H](O)[C@H]1O[C@@H]1O[C@H](CO)[C@@H](O)[C@H](O)[C@H]1O)C3 | 6.51%
8 | Cc1ccc(C(C)C)cc1 | -13.4% [at 68.2 µM]
9 | Cc1ncc(COP(=O)(O)O)c(C)c1O | 4.38%
10 | OCCc1ccc(O)cc1 | 9.18% [at 68.2 µM]
11 | CN(CC(=O)O)C(=N)N | 5.57% [at 121 µM]
12 | COc1ccc(C(=O)O)cc1 | 7.83% [at 68.2 µM]
13 | CC(C)(O)[C@@H]1CC[C@](C)([C@@H]2[C@H](O)C[C@]3(C)C4C[C@@H](O[C@H]5O[C@@H](CO)[C@H](O)[C@@H](O)[C@@H]5O)C5C(C)(C)[C@H](O[C@H]6OC[C@H](O)[C@@H](O)[C@@H]6O)CC[C@]56CC46CC[C@@]23C)O1 (some centres not stated) | 8.35%
14 | C=CC(=C)CCC=C(C)C | 10.6%
15 | CC1=CCC(O)(C(C)C)CC1 (configuration not stated) | 8.94% [at 68.2 µM]
16 | CCCCCC/C=C\CCCCCCCC(=O)O | 2.34%
17 | CC(C)=CCC[C@](C)(O[C@@H]1O[C@H](CO)[C@@H](O)[C@H](O)[C@H]1O)[C@H]1CC[C@]2(C)[C@@H]1[C@H](O)C[C@@H]1[C@@]3(C)CC[C@H](O)C(C)(C)[C@@H]3[C@@H](O[C@@H]3O[C@H](CO)[C@@H](O)[C@H](O)[C@H]3O[C@@H]3O[C@@H](C)[C@H](O)[C@@H](O)[C@H]3O)C[C@]12C | 5.48%
